“And” between values parts separate entries of the source, which are not always exact repeats. Identical values can stand only once. Inconclusive results are not listed. A structure can be active in one record and inactive in another. A number with no mark means an inactive call. The source made the active and inactive calls. Calls follow the shape of the dose curve; as a rule, active = well fitted inhibition curve with a large enough effect; inconclusive = small, poorly fitted or top-dose-only effect; inactive = flat fitted curve, though single readings scatter.

Assay [1] concerns CRL-7250. Put plainly: Cytotoxic Profiling of Annotated Libraries Using Quantitative High-Throughput Screening (AID 1296008). Conditions: Five cell lines viability, CellTiter-Glo ATP luminescence, 48-72 h; max response: stronger effect = lower value. A digest of the protocol: (§1)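 Compounds were pin-transferred onto cells and incubated 48 or 72 hr at 37 degree Celsius, 95% humidity. CellTiter-Glo was added, plates sat 10 min at room temperature, then ATP-coupled luminescence was imaged as the viability read-out.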
For orientation: In ATP-based viability assays light output follows the ATP content of the culture.

For assay [2], the system named is HEK293. The assay is described as above. To be noted: Five cell lines viability, CellTiter-Glo ATP luminescence, 48-72 h; max response: stronger effect = lower value. An outline of the steps:
as §1

Assay [3] relates to HaCat. The description is as above. Conditions: Five cell lines viability, CellTiter-Glo ATP luminescence, 48-72 h; max response: stronger effect = lower value. An outline of the steps: as §1
Assay [4] has as its system KB-3-1. Described as above. Conditions: Five cell lines viability, CellTiter-Glo ATP luminescence, 48-72 h; max response: stronger effect = lower value. An outline of the steps: as §1
For assay [5], the system named is NIH3T3. Described as above. Conditions: Five cell lines viability, CellTiter-Glo ATP luminescence, 48-72 h; max response: stronger effect = lower value. A digest of the protocol: as §1
Assay [6] deals with HEK293T. In words: qHTS assay to identify novel small-molecules to repurpose for Merkel cell carcinoma treatment (AID 1296009). Conditions: MCC and control cell lines, CellTiter-Glo viability, 72 h; at 44.8 µM (top of the series) unless noted. A digest of the protocol: (§2)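 Cells exposed to NPC (8-point) and MIPE (11-point) compound dilutions for 72 hr at 37 degree celsius; viability read by CellTiter-Glo luminescence, normalized to no-cell and DMSO in-plate controls.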
A general note: qHTS replaces the single test concentration by a dilution series.

The test system of assay [7] is MCC-13. Described as above. Conditions: MCC and control cell lines, CellTiter-Glo viability, 72 h; series mostly up to 46 µM. A digest of the protocol:
as §2

The test system of assay [8] is MCC-26. The assay is described as above. Conditions: MCC and control cell lines, CellTiter-Glo viability, 72 h; series mostly up to 46 µM. A digest of the protocol:
as §2

Assay [9] has as its system HACAT. Described as above. To be noted: MCC and control cell lines, CellTiter-Glo viability, 72 h; series mostly up to 44.8 µM. An outline of the steps:
as §2
% is scaled to controls: 0 for no effect and ±100 for the full control effect; potency is read from the fitted curve at half-maximal effect.
Also: nearly all actives have a fitted effect of over 60% in size.

For `Cc1ccc(NC(=O)C2(c3ccc4c(c3)OC(F)(F)O4)CC2)nc1-c1cccc(C(=O)O)c1`, the Potency in assay [1] is 0.187 µM (active); in assay [2], 37.2 nM (active); in [3], 0.418 µM (active); in assay [4] it was 0.0526 µM (active); in [5] it was 0.0935 µM (active); in assay [7], 1.18 µM (active). In [8], the Potency is 0.833 µM (active). The max response in [1] was -5.91%; in [3], -0.152%. Further, the compound was classed as inactive in [2], in assay [4], in assay [5] and in [6].

Regarding `Nc1nc(NCCNc2ncc(-n3ccnc3)c(-c3ccc(Cl)cc3Cl)n2)ccc1[N+](=O)[O-]`, the Potency in assay [1] was 5.8 µM (active); in [4], 20.6 µM (active). The max response is -3.28% in [1], 4.96% in assay [2] and 4.08% in assay [5]. The compound was classed as inactive in [3], in [4] and in assay [5]. Also, the Potency result in assay [9], in [7] and in [8] was “inactive” in each case.

Consider `CCCCCCCCCC(=O)N[C@@H](Cc1c[nH]c2ccccc12)C(=O)N[C@H](CC(N)=O)C(=O)N[C@@H](CC(=O)O)C(=O)N[C@@H]1C(=O)NCC(=O)N[C@@H](CCCN)C(=O)N[C@@H](CC(=O)O)C(=O)N[C@H](C)C(=O)N[C@@H](CC(=O)O)C(=O)NCC(=O)N[C@H](CO)C(=O)N[C@@H]([C@@H](C)CC(=O)O)C(=O)N[C@@H](CC(=O)c2ccccc2N)C(=O)O[C@@H]1C`, for which the result in [1], in assay [2], in assay [3], in [4], in [5] and in [6] was inactive. The max response was 3.78% in assay [2], -26.3% in assay [3] and -13.2% in [5]. Further, the Potency result in assay [9], in assay [7] and in [8] was “inactive” each time.

On to `COc1cc(-c2nn(C3CCC(N4CCN(C(C)=O)CC4)CC3)c3ncnc(N)c23)ccc1NC(=O)c1cc2ccccc2n1C` (centres undefined), for which the max response was -38.4% in assay [1]; -12.7% in [2]; -22.8% in assay [3]; -0.49% in assay [4]; -32.1% and -29.8% in [5]. For the same compound, the values for the Potency in assay [3] and in [4] were 3.66 µM (active) and 20.6 µM (active), respectively.

`CCNC(=O)Nc1ccc2ncc(Nc3ccc(C)cc3)nc2n1`: the max response in assay [1] is -2.45%; in assay [2] it was 1.18% and 1.8%; in assay [3] it was -7.35% and 2.38%; in assay [4] it was -0.0839%; in assay [5], 4.76% and -10.1%. Besides, the compound was called inactive in assay [1] and in [4]. In assay [7], the Potency result is “inactive”.

For `CCOc1ccccc1OCCNC(C)Cc1ccc(OC)c(S(N)(=O)=O)c1` (centres undefined), the max response was 3.17% in [1]; -25.2% in [2]; -9.05% in assay [3]; 7.71% in assay [4]; -0.288% in assay [5]. The result in assay [1], in assay [3], in assay [4] and in assay [5] was inactive. The Potency entry in [9], in [7] and in assay [8] was “inactive” each time.

Take `OCc1ccc(-c2ccc(-c3ccc(CO)s3)o2)s1`: the max response in assay [1] is -8.37%; in [3], 4.62%; in [4] it was -70.8%; in assay [5], -23.8%. Besides, the Potency is 142 nM (active) in assay [2] and 2.82 µM (active) in [4]. Moreover, in assay [3], the compound was classed as inactive. Further, the Potency entry in [9] and in assay [8] was “inactive” in each case.

Turning to `CNC(=O)c1ccc(-c2cnc3ncc(Cc4ccc5ncccc5c4)n3n2)cc1F`, the max response in [1] was -2.64%; in assay [3] it was -3.74% and -10.2%; in [4], 3.93% and 3.42%; in assay [5], -7.6% and -25.4%. Also, the compound was called inactive in assay [1], in [2] and in assay [6]. Also, the Potency entry in assay [7] and in assay [8] was “inactive” throughout.

`CC(C)CC(=O)Nc1n[nH]c2c1CN(C(=O)C1CCN(C)CC1)C2(C)C`: the Potency in assay [1] was 1.48 µM (active); in assay [2] it was 372 nM (active) and 326 nM (active); in [3] it was 9.35 µM (active) and 2.31 µM (active); in assay [4] it was 2.35 µM (active) and 2.91 µM (active); in [5] it was 16.6 µM (active); in assay [8] it was 18.7 µM (active). Also, the max response in assay [1] was -90.6%. Also, in assay [7], the Potency entry is “inactive”.

Take `NC(=O)c1c(OCc2c(F)cc(Br)cc2F)nsc1NC(=O)NCCCCN1CCCC1`: the Potency is 4.69 µM (active) and 8.2 µM (active) in assay [1]; 14800 nM (active) in assay [2]; 26.4 µM (active) in assay [3]; 9.35 µM (active) in assay [4]; 235 nM (active) and 2.06 µM (active) in assay [5]. Moreover, in assay [3], the outcome was inactive. The Potency entry in [9] is “inactive”.

Consider `CC1(O)CC(c2nc(-c3ccc4ccc(-c5ccccc5)nc4c3)c3c(N)nccn23)C1` (centres undefined), for which the Potency is 11.8 µM (active) in assay [1], 4690 nM (active) in [2] and 16.6 µM (active) in assay [5]. The values for the max response in [1] and in assay [3] were -9.35% and -1.26%, respectively. In assay [3], the compound was classed as inactive. The Potency entry in [9], in assay [7] and in assay [8] was “inactive” each time.

Regarding `Cn1c(CNc2ccc(C(=N)N)cc2)nc2cc(C(=O)N(CCC(=O)O)c3ccccn3)ccc21`, the Potency in [1] is 7.24 µM (active). Besides, the max response in assay [1] is -5.55%; in [2], -4.52%; in assay [3] it was -0.657% and -2.49%; in [4] it was -2.52%. In addition, the compound was classed as inactive in assay [4] and in assay [5]. For the same compound, the Potency entry in assay [7] and in [8] was “inactive” in each case.

The values are drawn from PubChem BioAssay (NCATS).
